Bioassay records deposited in PubChem by National Center for Advancing Translational Sciences (NCATS).
An excerpt weighted towards active compounds, which were near 2.5% of everything screened.
Cruzain inh Det = cruzain (T. cruzi) inhibition with detergent. P25779. purified cruzain, Z-FR-AMC fluorescence, 0.01% Triton. Potency, µM, for the others: max response, negative = inhibition, hits mostly inhibitors. actives 0.43% (n = 200,000);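 note: plate controls were neutral wells for no effect and buffer without enzyme for full effect; nearly all actives have a fitted effect of over 40% in size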
Target sequence (P25779 123-467 limits assumed): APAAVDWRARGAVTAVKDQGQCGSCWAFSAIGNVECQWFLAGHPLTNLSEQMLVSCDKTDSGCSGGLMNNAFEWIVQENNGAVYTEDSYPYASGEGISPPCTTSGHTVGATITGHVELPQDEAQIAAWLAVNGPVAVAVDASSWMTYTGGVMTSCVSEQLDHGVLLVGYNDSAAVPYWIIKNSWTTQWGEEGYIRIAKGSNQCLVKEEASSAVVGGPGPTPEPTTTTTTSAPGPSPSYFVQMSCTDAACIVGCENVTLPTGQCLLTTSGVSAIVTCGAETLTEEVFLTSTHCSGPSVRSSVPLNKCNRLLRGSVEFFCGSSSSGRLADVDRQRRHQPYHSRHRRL
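Z-FR-AMC hydrolysis (2 uM substrate) by cruzain (1.5 nM) monitored kinetically at ex 360/em 450 nm after 15 min room-temperature compound exposure; 0.01% Triton X-100, pH 5.5, 5 mM DTT.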
Cruzain inh noDet = inhibitors of Trypanosoma cruzi cruzain without detergent. P25779. purified cruzain, Z-FR-AMC fluorescence, no detergent. Potency, µM, without a hit: max response, negative = inhibition, actives largely listed as inhibitors. actives 2.3% (n = 200,000);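 note: plate controls were enzyme without inhibitor for no effect and buffer without enzyme for full effect; nearly all actives have a fitted effect of over 40% in size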
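Purified cruzain at 1.5 nM, pre-incubated 15 min with compound at room temperature in 100 mM sodium acetate pH 5.5, 5 mM DTT, 0.00005% Triton X-100. Reaction started with 2 uM Z-FR-AMC; AMC fluorescence increase over 60 s gives rate.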
The depositor's hits bear a star. Calls come from the whole dose curve; as a rule, active = well fitted curve in the direction sought with a large enough effect; inconclusive = small, poorly fitted or top-dose-only effect, or another doubt; inactive = no such curve, though single readings can be large; an effect the other way counts as inactive or inconclusive. Potency is the fitted concentration of half-maximal effect.

How did CCCC(=O)NC1CC(=O)N(c2ccc3c(c2)OCCO3)C1 (stereo not given) do in these assays?
Cruzain inh Det: 0.3%; Cruzain inh noDet: 14.6%

Results for CC(=O)c1cccc(NC(=O)COc2ccccc2)c1 ?
Cruzain inh Det: 2.0%; Cruzain inh noDet: -2.5%

How did Cc1ccc(C(C)C)c(OCCn2cc(C(=O)c3ccco3)c3ccccc32)c1 do in these assays?
Cruzain inh Det: -5.6%; Cruzain inh noDet: 3.6%

How did S=C(Nc1ccc(Oc2ccccc2)cc1)NC1CCCCCC1 do in these assays?
Cruzain inh Det: -4.9%; Cruzain inh noDet: 5.3%

What do the screens show for `Cc1ccccc1OCCCCn1c(CCNC(=O)C(C)(C)C)nc2ccccc21`?
Cruzain inh Det: -7.5%; Cruzain inh noDet: inconclusive

How did O=C(Nc1ccc(-c2nc3ccccc3[nH]2)cc1)c1ccccc1NS(=O)(=O)c1ccc(F)cc1 do in these assays?
Cruzain inh Det: -8.5%; Cruzain inh noDet: 15.8µM*

How did COc1ccc(/C=N/NC(=S)Nc2ccccc2)cc1COc1ccc(F)cc1F do in these assays?
Cruzain inh Det: -5.0%; Cruzain inh noDet: 7.94µM*

Results for COc1ccccc1NC(=O)C1=C(C)Nc2c(C(=O)Nc3cccc(C)c3)cnn2C1c1ccccc1Cl (stereo not given) ?
Cruzain inh Det: -5.9%; Cruzain inh noDet: 25.1µM*

What do the screens show for `COc1ccc(C)cc1N(C(=O)c1ccccc1)c1nc2ccccc2s1`?
Cruzain inh Det: -3.5%; Cruzain inh noDet: inconclusive

What do the screens show for `O=C(O)c1cccc(CSc2nc(-c3ccc(Cl)cc3)cc(C(F)(F)F)n2)c1`?
Cruzain inh Det: 28.2µM*; Cruzain inh noDet: -28.4%

What do the screens show for `CCOc1ccc2nc(NC(=O)c3cccc(-c4cc5ccccc5oc4=O)c3)sc2c1`?
Cruzain inh Det: -2.3%; Cruzain inh noDet: 12.6µM*

Results for O=C(N/N=C/c1ccc(Br)s1)c1cccc([N+](=O)[O-])c1 ?
Cruzain inh Det: -13.8%; Cruzain inh noDet: 20µM*

Results for Cc1c(Cc2ccccc2)sc(/N=C/c2ccc3ccccc3c2)c1C(N)=O ?
Cruzain inh Det: -4.2%; Cruzain inh noDet: 6.31µM*

What do the screens show for `N#CCCN/N=C(/Cc1nc2ccccc2[nH]1)c1ccc(Cl)cc1`?
Cruzain inh Det: -0.7%; Cruzain inh noDet: 25.1µM*

What do the screens show for `CC1=C(c2ccc(C)c(C)c2)S(=O)(=O)N(Cc2ccc(C(=O)NC(C)c3ccccc3)cc2)C1=O` (stereo not given)?
Cruzain inh Det: -4.1%; Cruzain inh noDet: 4.2%

How did CCCCn1c(CCCNC(=O)c2cccc(C)c2)nc2ccccc21 do in these assays?
Cruzain inh Det: 1.4%; Cruzain inh noDet: -0.8%

How did CCCC(C)C(=O)Nc1nc(C)c(-c2csc(Nc3ccccc3OC)n2)s1 (stereo not given) do in these assays?
Cruzain inh Det: 4.8%; Cruzain inh noDet: inconclusive

How did COc1ccc(C2Nc3ccccc3C(=O)N2Cc2ccco2)cc1COc1ccc(F)cc1 (stereo not given) do in these assays?
Cruzain inh Det: -9.4%; Cruzain inh noDet: 25.1µM*

Results for CCOCN(C(=O)Cn1cnc2cc(C)c(C)cc21)c1c(C)cccc1CC ?
Cruzain inh Det: -8.5%; Cruzain inh noDet: inconclusive

How did COC(=O)C1CN(C#N)N(c2ccc(Cl)cc2)C12c1ccccc1-c1ccccc12 (stereo not given) do in these assays?
Cruzain inh Det: -9.2%; Cruzain inh noDet: 25.1µM*

How did O=Nc1c(O)[nH]c2ccccc12.[Cu].[O-]/N=C1/C(=[OH+])Nc2ccccc21 do in these assays?
Cruzain inh Det: -0.3%; Cruzain inh noDet: 5.9%

What do the screens show for `Cc1ccc(C)c2nc3sc(C(=O)N4CCCc5ccccc54)c(N)c3cc12`?
Cruzain inh Det: 4.6%; Cruzain inh noDet: 3.4%

What do the screens show for `CCOc1ccc(NC(=O)NC(CC)Cn2nnc3ccccc3c2=O)cc1` (stereo not given)?
Cruzain inh Det: 2.8%; Cruzain inh noDet: 7.4%

How did O=P(O)(O)C(O)(Cn1ccnc1)P(=O)(O)O do in these assays?
Cruzain inh Det: 1.2%; Cruzain inh noDet: -5.8%

Results for Cc1ccc(-n2nc(C)c3c(C)cc(=O)n(CC(=O)NC(C)c4ccccc4)c32)cc1 (stereo not given) ?
Cruzain inh Det: -2.3%; Cruzain inh noDet: -6.0%

How did CCC(C(=O)NC1CCCC1)N(C(=O)Cn1nnc(-c2ccc(C)o2)n1)c1cnc2ccccc2c1 (stereo not given) do in these assays?
Cruzain inh Det: 1.2%; Cruzain inh noDet: inconclusive

How did Cc1nc2ccn(Cc3ccccc3)c(=O)c2cc1C(=O)N1CCN(c2ccccc2F)CC1 do in these assays?
Cruzain inh Det: -5.1%; Cruzain inh noDet: inconclusive

How did COc1ccc(NC(=O)CCc2nc3cccnc3n2-c2ccccc2)c(OC)c1 do in these assays?
Cruzain inh Det: -2.9%; Cruzain inh noDet: -8.1%

Results for Cc1ccc(Cl)cc1N1CCN(C(c2ccc(F)cc2)c2nnc(-c3ccccc3)o2)CC1 (stereo not given) ?
Cruzain inh Det: -0.6%; Cruzain inh noDet: 6.31µM*

Results for CCOC(=O)c1c(NC(=S)NC)sc2c1CC(C)(C)SC2 ?
Cruzain inh Det: -26.2%; Cruzain inh noDet: -23.9%
